Rows were chosen to be rich in hits. Some 7.8% of all compounds tested hit in one or more screens of this group.
LASV entry inh: Lassa virus entry inhibition; Lassa virus pseudotype entry inhibition, cell reporter; Potency, µM (highest dose often 37.9 µM), without a hit: at the top dose activity change, negative = inhibition, usual class: inhibitors; hit rate 1.2% among 300,000; calls by dose curve; tested in HEK293 cells; also: potency is read from the fitted curve at half-maximal effect; nearly all actives have a fitted effect of over 50% in size
Vaccinia mCherry: vaccinia inhibition (mCherry reporter); AID 720579; hit rate 0.63% among 310,000; Potency, µM (highest dose often 36.5 µM), for the others: at the top dose activity change, negative = inhibition, usual class: inhibitors; Vaccinia virus mCherry reporter infection, fluorescence; calls by dose curve; tested in A549 cells; also: potency is read from the fitted curve at half-maximal effect; nearly all actives have a fitted effect of over 35% in size
HCV inhibitor: blocks hepatitis C virus. hit rate 3.4% among 340,000. Potency, µM (highest dose often 41.8 µM), for the others: top-dose activity change, negative = inhibition, usual class: inhibitors. Huh7.5.1 HCVcc-Cre infection, luciferase reporter, 44 h; active = well fitted inhibition curve with a large enough effect; inconclusive = small, poorly fitted or top-dose-only effect, or another doubt; inactive = no such curve, though single readings can be large or run the other way; also: potency is read from the fitted curve at half-maximal effect
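Luciferase read-out (15 sec integration) after a 15 min room-temperature substrate step quantifies HCVcc-Cre infection. Cells, 1,000 per well, had compound added 4 h post-plating, then virus at ~0.5 moi, and were cultured 44 h.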
MARV entry inh: Marburg virus entry inhibition; Marburg virus pseudotyped entry inhibition, cell reporter; Potency, µM (top dose mostly 37.8 µM), without a hit: at the top dose activity change, negative = inhibition, hits mostly inhibitors; hit rate 1.8% among 300,000; calls by dose curve; tested in HEK293 cells; also: potency is read from the fitted curve at half-maximal effect
HCMV antiviral: human cytomegalovirus inhibition; hit rate 4.5% among 410,000; activity change, negative = inhibition, % at 57.5 µM; HFF cells, HCMV-luciferase reporter, 72 h; active compounds read low; AID 1259415; in the data active = activity change below about -60%; inconclusive = no clear call, values can overlap the other calls; inactive = above about -39%
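Two compound doses tested in HFFs infected with HCMV-luciferase, MOI 1 PFU/cell, 72 h at 37C. Lysate luminescence read with OneGlo; data normalized against buffer-only and 10uM Salinomycin inhibitor controls.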
VACV Venus inh: inhibitors of vaccinia virus (Venus reporter); Vaccinia virus Venus reporter expression, fluorescence; Potency, µM (highest dose often 36.5 µM), for inactives: top-dose activity change, negative = inhibition, most hits filed as inhibitors; hit rate 0.46% among 330,000; calls by dose curve; tested in A549 cells; also: potency is read from the fitted curve at half-maximal effect; nearly all actives have a fitted effect of over 30% in size
* hit, by the source's call; [ ] = another dose, or the depositor's remark. % is scaled to controls: 0 for no effect and ±100 for the full control effect.

`Cc1ccc(NC2=C(C(=O)c3ccccc3)N(C)S(=O)(=O)c3ccccc32)cc1` gave LASV entry inh -29%, Vaccinia mCherry inconclusive, HCV inhibitor 11µM*, MARV entry inh inconclusive, HCMV antiviral inconclusive and VACV Venus inh -25%.
For Cc1noc(C)c1CSCC(=O)N1CCN(c2ccc([N+](=O)[O-])cc2)CC1 the results were LASV entry inh inconclusive, HCV inhibitor 11µM*, MARV entry inh inconclusive, HCMV antiviral inconclusive and VACV Venus inh inconclusive.
CCOc1cccc(/C=N/NC(=O)c2cc(C3CC3)[nH]n2)c1O was read as HCV inhibitor 11µM* and HCMV antiviral -90*.
`Cc1ncc2c(c1CNS(=O)(=O)N(C)C)CCN(C(=O)/C=C/c1cccc(F)c1)C2` gave Vaccinia mCherry -4% and VACV Venus inh 6%.
CCS(=O)(=O)N1CC(=O)N(c2cccc(C)c2C)C(C)(C(=O)NC2CCCCC2)C1 (stereo not given) was read as LASV entry inh -7%[46.1 µM], Vaccinia mCherry -14%, HCMV antiviral 0 and VACV Venus inh 3%.
For CCOC(=O)C1CCCN(C(=O)c2ccc3c(c2)N(Cc2ccccc2F)C(=O)c2ccccc2S3=O)C1 (stereo not given) the results were LASV entry inh -26%[46.1 µM], Vaccinia mCherry -1%, MARV entry inh -2%[46.1 µM], HCMV antiviral 11 and VACV Venus inh 2%.
`CN1CCCN(C(=O)/C=C/c2ccc(Cl)cc2Cl)CC1` gave Vaccinia mCherry inactive, HCV inhibitor inconclusive, HCMV antiviral -62* and VACV Venus inh -9%.
CN1CCc2cc(Cl)c(O)cc2[C@@H](c2ccccc2)C1 was read as LASV entry inh 0%, Vaccinia mCherry -13%, HCV inhibitor -6%, MARV entry inh -10%, HCMV antiviral -65* and VACV Venus inh -13%.
CN=c1sc(C(=O)Nc2ccccc2)c(C)n1C was read as LASV entry inh inconclusive, Vaccinia mCherry -1%, HCV inhibitor -21%, MARV entry inh inconclusive, HCMV antiviral -7 and VACV Venus inh -4%.
Screening C[C@@H]1CN([C@@H](C)CO)C(=O)c2cc(NS(C)(=O)=O)ccc2O[C@H]1CN(C)Cc1ccc(Oc2ccccc2)cc1 returned Vaccinia mCherry inconclusive, HCV inhibitor -13%, HCMV antiviral -39 and VACV Venus inh inconclusive.
For S=c1[nH]nc(COc2ccccc2)n1/N=C/c1c(Cl)cccc1Cl the results were HCV inhibitor 8% and HCMV antiviral -103*.
CCCC(=O)N(Cc1cc(=O)[nH]c2ccccc12)c1ccccc1C was read as LASV entry inh inconclusive, Vaccinia mCherry -8%, HCV inhibitor -4%, MARV entry inh inconclusive, HCMV antiviral -73* and VACV Venus inh -8%.
CC1(C)OC(=O)C(=CC2=NCCC2)C(=O)O1 was read as MARV entry inh 0%.
For CCC(=O)Nc1cccc(-n2nnnc2SCC(=O)c2ccc(C)c(C)c2)c1 the results were LASV entry inh inconclusive, Vaccinia mCherry inactive, HCV inhibitor 11µM*, MARV entry inh inconclusive, HCMV antiviral -7 and VACV Venus inh -10%.
CC(C)[C@@]1(NC(=O)[C@H]2CC3c4cccc5[nH]cc(c45)C[C@H]3N(C)C2)O[C@@]2(O)C3CCCN3C(=O)[C@@H](Cc3ccccc3)N2C1=O (stereo not given in full) was read as Vaccinia mCherry -31% and VACV Venus inh -26%.
For COc1ccc(C=C2CS(=O)(=O)CC(=Cc3ccc(OC)cc3)C2=O)cc1 the results were Vaccinia mCherry inconclusive, HCMV antiviral -99* and VACV Venus inh inconclusive.
For COc1cc(C(O)c2nc3ccccc3s2)cc(OC)c1OC (stereo not given) the results were Vaccinia mCherry inconclusive, HCV inhibitor 7.1µM*, HCMV antiviral -36 and VACV Venus inh -29%.
`COc1cccc(/C=N/n2c(C)nc3ccccc32)c1OC` gave LASV entry inh 3%, HCV inhibitor 8.9µM*, MARV entry inh -3% and HCMV antiviral -9.
For COc1ccc(-n2nc3ccc(N)cc3n2)cc1 the results were Vaccinia mCherry -6%, HCMV antiviral 73 and VACV Venus inh -16%.
For COc1cc(=O)n2c(c1C(=O)N(C)C(C)c1ccco1)CCN(C(=O)c1ccc(C(C)=O)cc1)CC2 (stereo not given) the results were Vaccinia mCherry inactive and VACV Venus inh 0%.
`Cc1ccc(SCc2nc(N)nc(Nc3ccccc3C)n2)cc1C` gave Vaccinia mCherry -7%, HCV inhibitor 13µM*, HCMV antiviral -101* and VACV Venus inh -28%.
For COc1ccccc1-c1oc2ccccc2c1C#CCCO the results were Vaccinia mCherry inactive, HCV inhibitor 14µM*, HCMV antiviral 43 and VACV Venus inh -21%.
`COCCn1c(C)cc(O)c(C(c2ccccc2)N2CCN(c3ccccc3)CC2)c1=O` (stereo not given) gave LASV entry inh -4%[46.1 µM], Vaccinia mCherry inactive, HCMV antiviral 4 and VACV Venus inh -11%.
`C/C(=N\Nc1nncc2ccccc12)c1cccc(OC(F)F)c1` gave LASV entry inh 2.8µM*, Vaccinia mCherry inconclusive, HCV inhibitor inconclusive, MARV entry inh inconclusive, HCMV antiviral 41 and VACV Venus inh -17%.
COCCNc1nnc(SCC(=O)Nc2sc3c(c2C(=O)c2ccccc2)CCCC3)s1 was read as LASV entry inh inconclusive, Vaccinia mCherry -22%, HCV inhibitor 2.5µM*, MARV entry inh inconclusive, HCMV antiviral -86* and VACV Venus inh inconclusive.
O=C(Oc1nsnc1N1CCOCC1)N1CCCC1 was read as LASV entry inh 1%, HCV inhibitor 1%, MARV entry inh 6% and HCMV antiviral 20.
For CCOC(=O)c1sc2ncc([N+](=O)[O-])cc2c1N the results were HCV inhibitor -13%, MARV entry inh -7% and HCMV antiviral -5.
For CCOc1ccccc1C1CC(=O)Nc2cc3c(cc21)OCCO3 (stereo not given) the results were LASV entry inh inconclusive, HCV inhibitor inconclusive, MARV entry inh 8.2µM* and HCMV antiviral -99*.
CCN(CC)S(=O)(=O)c1ccc(NN=C2CCN(C)CC2)c([N+](=O)[O-])c1 was read as LASV entry inh inconclusive, Vaccinia mCherry -5%, HCV inhibitor -14%, MARV entry inh -29%[46.1 µM], HCMV antiviral -23 and VACV Venus inh 2%.
Screening CCOc1ccc(CNC(=O)CCCn2nc(CC)n3c(cc4occc43)c2=O)cc1 returned HCV inhibitor inconclusive and HCMV antiviral -60*.
